Several values for one entry are separate records, joined by “and”; a condition that tells them apart may be missing. Identical values can stand only once. Some structures have more than one record in an assay (separate samples or runs), and their calls can disagree. Activity calls are given as the source filed them.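 The calls were made as follows, unless noted: active = z-score of at least 1.8 in each of two replicates, scored against plate mean and spread of sample wells; inactive = the rest.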
Columns and labels:
[1] = target: NAD(+) hydrolase SARM1 (Homo sapiens) (UniProt Q6SZW1); assay: blocking NAD cleavage by SARM1 SAM-TIR – cell lysate, NAD-Glo luminescence (AID 1508614;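 active = compound whose remaining NAD level is above about 45 nM, limit read from the data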;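 also: higher remaining NAD means stronger inhibition of SARM1 NADase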); conditions: SAM-TIR HEK293T lysate NADase, at 1 µM, stronger effect = higher value
Sequence of NAD(+) hydrolase SARM1 (Homo sapiens) (Q6SZW1 whole entry, looked up, the tested form may be a part): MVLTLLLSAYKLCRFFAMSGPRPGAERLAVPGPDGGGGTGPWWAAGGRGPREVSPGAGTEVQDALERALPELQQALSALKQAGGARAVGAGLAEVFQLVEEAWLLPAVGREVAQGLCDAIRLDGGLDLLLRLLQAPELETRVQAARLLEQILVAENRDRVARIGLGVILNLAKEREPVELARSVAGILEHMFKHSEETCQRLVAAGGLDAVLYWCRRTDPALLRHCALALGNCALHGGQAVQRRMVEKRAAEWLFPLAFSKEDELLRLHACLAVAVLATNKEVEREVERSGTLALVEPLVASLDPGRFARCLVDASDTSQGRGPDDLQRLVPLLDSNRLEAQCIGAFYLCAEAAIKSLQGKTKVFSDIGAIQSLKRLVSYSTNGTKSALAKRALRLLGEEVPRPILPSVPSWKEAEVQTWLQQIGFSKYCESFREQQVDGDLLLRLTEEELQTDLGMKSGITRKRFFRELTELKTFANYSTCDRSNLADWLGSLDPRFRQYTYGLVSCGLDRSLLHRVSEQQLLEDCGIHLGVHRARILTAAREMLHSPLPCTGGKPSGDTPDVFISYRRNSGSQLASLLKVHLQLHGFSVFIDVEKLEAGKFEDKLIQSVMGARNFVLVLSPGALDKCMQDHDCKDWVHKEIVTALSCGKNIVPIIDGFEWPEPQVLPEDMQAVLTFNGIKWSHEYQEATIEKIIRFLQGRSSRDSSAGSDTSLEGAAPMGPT

[2] = target: Mitogen-activated protein kinase 7 (Homo sapiens) (UniProt Q13164); assay: Gal4-ERK5 driven luciferase induction – cell-based, HTS, primary screen (AID 1508626;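 active = luciferase signal above three times the same-plate solvent-only control wells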;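 also: luciferase driven by Gal4-ERK5 fusion binding five Gal4 sites before minimal TATA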); conditions: HeLa Gal4-ERK5 transactivation, 18 h, at 5 µM, stronger effect = higher value
Sequence of Mitogen-activated protein kinase 7 (Homo sapiens) (Q13164 whole entry, looked up, the tested form may be a part): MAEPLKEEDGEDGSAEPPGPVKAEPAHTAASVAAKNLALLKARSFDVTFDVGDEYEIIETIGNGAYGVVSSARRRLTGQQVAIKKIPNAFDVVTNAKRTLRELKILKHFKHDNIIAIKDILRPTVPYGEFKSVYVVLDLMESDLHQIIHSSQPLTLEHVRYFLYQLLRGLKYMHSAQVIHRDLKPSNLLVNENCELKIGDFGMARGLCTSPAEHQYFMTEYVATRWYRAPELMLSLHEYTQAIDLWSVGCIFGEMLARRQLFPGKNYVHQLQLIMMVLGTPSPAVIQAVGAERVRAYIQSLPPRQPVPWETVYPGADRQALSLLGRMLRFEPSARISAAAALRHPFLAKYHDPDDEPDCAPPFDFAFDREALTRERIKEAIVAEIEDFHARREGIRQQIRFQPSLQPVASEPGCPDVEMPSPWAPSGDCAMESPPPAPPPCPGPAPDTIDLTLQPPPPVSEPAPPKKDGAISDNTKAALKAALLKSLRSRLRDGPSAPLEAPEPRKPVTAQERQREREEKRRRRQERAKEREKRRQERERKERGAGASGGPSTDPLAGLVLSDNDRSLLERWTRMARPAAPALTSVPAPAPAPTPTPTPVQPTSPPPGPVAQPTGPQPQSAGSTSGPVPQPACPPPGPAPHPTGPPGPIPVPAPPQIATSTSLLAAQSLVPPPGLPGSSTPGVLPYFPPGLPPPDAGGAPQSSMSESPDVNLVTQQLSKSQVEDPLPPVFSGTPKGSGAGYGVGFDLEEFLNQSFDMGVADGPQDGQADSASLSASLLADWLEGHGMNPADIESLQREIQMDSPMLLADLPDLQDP

[3] = galactose survival enhancers in mitochondrial complex I cybrids – cell-based, galactose medium, ATP luminescence, primary screen (AID 1645843); conditions: complex I mutant cybrid cells, 72 h, stronger effect = higher value;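 also: positive z means more ATP and so rescue of galactose-driven cybrid death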

CNC[C@H](O)c1ccc(O)c(O)c1
remaining NAD [1]: 10 nM (inactive)
luciferase signal [2]: 24 AU (inactive)
z-score [3]: -1.02 (inactive)

CS(=O)(=O)Nc1ccc([N+](=O)[O-])cc1Oc1ccccc1
remaining NAD [1]: 10 nM (inactive)
luciferase signal [2]: 60 AU (inactive)
z-score [3]: 1.54 (inactive) and 2.81 (active) and 0.735 (inactive)

CCN(CCCCOC(=O)c1ccc(OC)c(OC)c1)C(C)Cc1ccc(OC)cc1 (stereo unspecified)
remaining NAD [1]: 10 nM (inactive)
luciferase signal [2]: 52 AU (inactive)

NCCCC[C@H](N[C@@H](CCc1ccccc1)C(=O)O)C(=O)N1CCC[C@H]1C(=O)O
remaining NAD [1]: 10 nM (inactive)
luciferase signal [2]: 92 AU (inactive)
z-score [3]: 0.245 (inactive)

CC(=O)Oc1cccc2c1C(=O)c1c(OC(C)=O)cc(C(=O)O)cc1C2=O
remaining NAD [1]: 10 nM (inactive)
luciferase signal [2]: 44 AU (inactive)

O=C(O)c1cn(-c2ccc(F)cc2)c2cc(N3CCNCC3)c(F)cc2c1=O
remaining NAD [1]: 14 nM (inactive)
luciferase signal [2]: 72 AU (inactive)
z-score [3]: 0.12 (inactive)

CCCOc1ccc2nc(NC(=O)OC)[nH]c2c1
remaining NAD [1]: 10 nM (inactive)
luciferase signal [2]: 40 AU (inactive)
z-score [3]: -1.72 (inactive)

O=C(O)c1cccnc1Nc1cccc(C(F)(F)F)c1
remaining NAD [1]: 10 nM (inactive)
luciferase signal [2]: 60 AU (inactive)
z-score [3]: -0.15 (inactive) and 0.22 (inactive)

O=P(O)(O)C(O)(Cc1cccnc1)P(=O)(O)O
remaining NAD [1]: 10 nM (inactive)
luciferase signal [2]: 1260 AU (active)
z-score [3]: 0.515 (inactive)

COc1cc(C(=O)NCc2ccc(OCCN(C)C)cc2)cc(OC)c1OC
remaining NAD [1]: 10 nM (inactive)
luciferase signal [2]: 48 AU (inactive)
z-score [3]: 0.17 (inactive)

COc1ccc(CCN2CCC(Nc3nc4ccccc4n3Cc3ccc(F)cc3)CC2)cc1
remaining NAD [1]: 10 nM (inactive)
luciferase signal [2]: 84 AU (inactive)
z-score [3]: -0.615 (inactive) and -2.45 (inactive)

CCOC(=O)C(C)(C)Oc1ccc(Cl)cc1
remaining NAD [1]: 10 nM (inactive)
luciferase signal [2]: 44 AU (inactive)
z-score [3]: 0.15 (inactive) and 0.675 (inactive)

Nc1ccc(C(=O)O)c(O)c1
remaining NAD [1]: 10 nM (inactive)
luciferase signal [2]: 44 AU (inactive)
z-score [3]: 0.45 (inactive)

Cc1cn[nH]c1
remaining NAD [1]: 10 nM (inactive)
luciferase signal [2]: 44 AU (inactive)
z-score [3]: 0.65 (inactive)

NC(N)=N/N=C/c1c(Cl)cccc1Cl
remaining NAD [1]: 10 nM (inactive)
luciferase signal [2]: 52 AU (inactive)
z-score [3]: -0.795 (inactive) and 0.845 (inactive) and -1.38 (inactive)

CC(C)NCC(O)c1ccc2ccccc2c1 (stereo unspecified)
remaining NAD [1]: 10 nM (inactive)
luciferase signal [2]: 36 AU (inactive)
z-score [3]: 0.85 (inactive) and 0.48 (inactive)

O=C(O)CN1C(=O)c2cccc3cccc(c23)C1=O
remaining NAD [1]: 13 nM (inactive)
luciferase signal [2]: 44 AU (inactive)
z-score [3]: 0.415 (inactive)

COC(=O)[C@H]1[C@H]2C[C@@H]3c4[nH]c5cc(OC)ccc5c4CCN3C[C@H]2C[C@@H](OC(=O)c2cc(OC)c(OC)c(OC)c2)[C@@H]1OC
remaining NAD [1]: 10 nM (inactive)
luciferase signal [2]: 64 AU (inactive)
z-score [3]: -0.19 (inactive) and -0.39 (inactive)

C[C@]12CC[C@@H]3c4ccc(O)cc4CC[C@H]3[C@@H]1CCC2=O
remaining NAD [1]: 10 nM (inactive)
luciferase signal [2]: 28 AU (inactive)
z-score [3]: -0.23 (inactive) and -0.335 (inactive)

Cc1[nH]c(C)c(Cl)c(=O)c1Cl
remaining NAD [1]: 10 nM (inactive)
luciferase signal [2]: 48 AU (inactive)
z-score [3]: 0.41 (inactive)

N[C@@H](Cc1ccc(O)c(O)c1)C(=O)O
remaining NAD [1]: 10 nM (inactive)
luciferase signal [2]: 72 AU (inactive)
z-score [3]: -0.965 (inactive) and -1.59 (inactive)

C[N+](C)(C)CCCCCC[N+](C)(C)C
remaining NAD [1]: 10 nM (inactive)
luciferase signal [2]: 52 AU (inactive)
z-score [3]: 0.205 (inactive) and 0.235 (inactive)

CC1(C)S[C@@H]2[C@H](NC(=O)[C@H](N)c3ccccc3)C(=O)N2[C@H]1C(=O)O
remaining NAD [1]: 10 nM (inactive)
luciferase signal [2]: 44 AU (inactive)
z-score [3]: 0.415 (inactive)

CCCCOc1ccc(C(=O)CCN2CCCCC2)cc1
remaining NAD [1]: 10 nM (inactive)
luciferase signal [2]: 40 AU (inactive)

C=CCc1ccccc1OCC(O)CNC(C)C (stereo unspecified)
remaining NAD [1]: 10 nM (inactive)
luciferase signal [2]: 60 AU (inactive)
z-score [3]: -0.345 (inactive) and 0.39 (inactive)

CNC[C@H](O)c1cccc(O)c1
remaining NAD [1]: 10 nM (inactive)
luciferase signal [2]: 40 AU (inactive)
z-score [3]: 0.64 (inactive)

COc1ccc(CCN(C)CCCC(C#N)(c2ccc(OC)c(OC)c2)C(C)C)cc1OC (stereo unspecified)
remaining NAD [1]: 10 nM (inactive)
luciferase signal [2]: 96 AU (inactive)

CN1CCC[C@@H]1CCO[C@](C)(c1ccccc1)c1ccc(Cl)cc1
remaining NAD [1]: 10 nM (inactive)
luciferase signal [2]: 32 AU (inactive)
z-score [3]: -0.775 (inactive) and -1.7 (inactive)

CN1CCN(C2=Nc3ccccc3Oc3ccc(Cl)cc32)CC1
remaining NAD [1]: 10 nM (inactive)
luciferase signal [2]: 132 AU (inactive)
z-score [3]: -0.48 (inactive) and -0.015 (inactive)

CC(=O)N(O)CCCCCNC(=O)CCC(=O)N(O)CCCCCNC(=O)CCC(=O)N(O)CCCCCN
remaining NAD [1]: 10 nM (inactive)
luciferase signal [2]: 40 AU (inactive)
z-score [3]: 0.76 (inactive)
